Measured values published in PubChem BioAssay.
Results filed as inconclusive are left out. Active and inactive are the calls of the source.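 Rule for the calls, unless noted: active = normalized viability below 100% at a tested concentration; inactive = the rest.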

What was measured:
[1] = growth inhibition of DIPG glioma cells, dose response, cell-based, SU-DIPG-XVII, MIPE5.0, CellTiter-Glo, qHTS (AID 1347060; cut-off not given, nearly all actives have AC50 up to about 26 µM;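 for AC50: cells exposed to compound for 48 hours before viability readout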); conditions: SU-DIPG-XVII viability, CellTiter-Glo ATP luminescence
[2] = growth inhibition of DIPG glioma cells, dose response, cell-based, JHH-DIPG-1, MIPE4.0, CellTiter-Glo, qHTS (AID 1347062; cut-off not given, nearly all actives have AC50 up to about 27 µM;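 for AC50: cells exposed to compound for two days before readout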); conditions: JHH-DIPG-1 viability, CellTiter-Glo ATP luminescence
[3] = growth inhibition of DIPG glioma cells, dose response, cell-based, SU-DIPG-IV, MIPE4.0, CellTiter-Glo, qHTS (AID 1347063; cut-off not given, nearly all actives have AC50 up to about 30 µM;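 note: compound exposure lasted 48 hours before the viability readout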); conditions: SU-DIPG-IV viability, CellTiter-Glo ATP luminescence
[4] = viability loss in pontine glioma line – cell-based, SU-DIPG-XXV, MIPE5.0, CellTiter-Glo, qHTS, dose response (AID 1347065; cut-off not given, nearly all actives have AC50 up to about 26 µM;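 note: cells exposed to compound for 48 hours before ATP readout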); conditions: CellTiter-Glo ATP luminescence
[5] = SU-DIPG-VI glioma cell viability, MIPE4.0 library, CellTiter-Glo luminescence, qHTS (AID 1347066; cut-off not given, nearly all actives have AC50 up to about 30 µM;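 note: cells exposed to compound for 48 hours before readout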); conditions: CellTiter-Glo ATP luminescence
[6] = JHH-DIPG-1 glioma cell viability, MIPE5.0 library, CellTiter-Glo luminescence, qHTS (AID 1347067; cut-off not given, nearly all actives have AC50 up to about 26 µM;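 note: cells exposed to compound for 48 hours before readout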); conditions: JHH-DIPG-1 glioma viability, CellTiter-Glo ATP luminescence
[7] = SU-DIPG-XXV glioma cell viability, MIPE5.0 library, qHTS (AID 1347068; cut-off not given, nearly all actives have IC50 up to about 30 µM;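 for IC50: cells exposed to compound for 48 hours before viability readout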)
[8] = sensitizers of A549 cells to miR-34 induction, primary screen, imaging, A549 dox-inducible miR-34, nuclei and caspase counts (AID 1347080;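 active = compounds whose cell count with miR-34 switched on is under 0.7 times the count with it off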); conditions: A549 miR-34 inducible, Hoechst nuclei count, 48 h
[9] = modifiers of HSF1 nuclear foci, imaging, Selleck Cancer Library (AID 1347162; in the data active = plate-normalised HSF1 focus index below about 0.46); conditions: human cells, at 10 µM; SSMD: measured here: HSF1 foci SSMD mean; cell count: measured here: cell number; plate-normalised HSF1 focus index: stronger effect = lower value
[10] = survival rescue of mitochondrial mutant cells in low glucose, primary screen, MELAS cybrids, Rieske KO mouse fibroblasts, CellTiter-Glo (AID 1508586;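 active = mean z-score across replicates of 1.96 or higher in either the MELAS or the Rieske mutant cell line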;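 note: z relative to plate mean and SD of compound and empty wells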)
[11] = ovarian cancer cell viability with rucaparib, profiling panel, oncology-focused library, rucaparib conditional (AID 1508598); conditions: patient-derived ovarian cancer cells, CellTiter-Glo viability, 144 h, stronger effect = lower value
[12] = stronger effect = lower value, cell number ratio, induced over uninduced
[13] = measured here: relative caspase fold change +Dox/-Dox
[14] = measured here: total cells with miR-34 induction, stronger effect = lower value
[15] = measured here: total cells without miR-34 induction
[16] = MELAS cybrid survival, CellTiter-Glo 48 h, stronger effect = higher value
[17] = Rieske KO mouse fibroblast survival, CellTiter-Glo 72 h
[18] = at 0.000305 µM, OCI-C5x cells, with rucaparib 10 µM, 100% = cells with rucaparib alone
[19] = at 0.000305 µM, OCI-C5x cells, without rucaparib
[20] = at 0.000305 µM, OCI-P5x cells, with rucaparib 20 µM, 100% = cells with rucaparib alone
[21] = at 0.000305 µM, OCI-P5x cells, without rucaparib
[22] = at 0.00122 µM, OCI-C5x cells, with rucaparib 10 µM, 100% = cells with rucaparib alone
[23] = at 0.00122 µM, OCI-C5x cells, without rucaparib
[24] = at 0.00122 µM, OCI-P5x cells, with rucaparib 20 µM, 100% = cells with rucaparib alone
[25] = at 0.00122 µM, OCI-P5x cells, without rucaparib
[26] = at 0.00488 µM, OCI-C5x cells, with rucaparib 10 µM, 100% = cells with rucaparib alone
[27] = at 0.00488 µM, OCI-C5x cells, without rucaparib
[28] = at 0.00488 µM, OCI-P5x cells, with rucaparib 20 µM, 100% = cells with rucaparib alone
[29] = at 0.00488 µM, OCI-P5x cells, without rucaparib
[30] = at 0.0195 µM, OCI-C5x cells, with rucaparib 10 µM, 100% = cells with rucaparib alone
[31] = at 0.0195 µM, OCI-C5x cells, without rucaparib

CNC(=O)c1ccc(N2C(=S)N(c3ccc(C#N)c(C(F)(F)F)c3)C(=O)C2(C)C)cc1F
0.602: z-score [10, 17]
7300: cell count [8, 14]
1.28: fold change [8, 13]
6500: cell count [9]
0.472: SSMD [9]
inactive: outcome [1] | outcome [2] | outcome [3] | outcome [4] | outcome [5] | outcome [6] | outcome [7] | fold change [8, 12] 0.873 | plate-normalised HSF1 focus index [9] 1.02 | z-score [10, 16] -0.357 | viability [11, 18] 110% | viability [11, 22] 110% | viability [11, 26] 110% | viability [11, 30] 113% | viability ([11]; at 0.0781 µM, OCI-C5x cells, with rucaparib 10 µM, 100% = cells with rucaparib alone) 108% | viability ([11]; at 0.0781 µM, OCI-C5x cells, without rucaparib) 102% | viability ([11]; at 0.313 µM, OCI-C5x cells, with rucaparib 10 µM, 100% = cells with rucaparib alone) 108% | viability ([11]; at 0.313 µM, OCI-P5x cells, with rucaparib 20 µM, 100% = cells with rucaparib alone) 102% | viability ([11]; at 1.25 µM, OCI-C5x cells, with rucaparib 10 µM, 100% = cells with rucaparib alone) 117% | viability ([11]; at 1.25 µM, OCI-C5x cells, without rucaparib) 104% | viability ([11]; at 1.25 µM, OCI-P5x cells, with rucaparib 20 µM, 100% = cells with rucaparib alone) 102% | viability ([11]; at 5 µM, OCI-C5x cells, with rucaparib 10 µM, 100% = cells with rucaparib alone) 127% | viability ([11]; at 5 µM, OCI-C5x cells, without rucaparib) 108%
active: viability [11, 19] 85.9% | viability [11, 20] 81% | viability [11, 21] 76.7% | viability [11, 23] 93.5% | viability [11, 24] 91.6% | viability [11, 25] 82% | viability [11, 27] 91.5% | viability [11, 28] 90.9% | viability [11, 29] 85% | viability [11, 31] 95.6% | viability ([11]; at 0.0195 µM, OCI-P5x cells, with rucaparib 20 µM, 100% = cells with rucaparib alone) 92.4% | viability ([11]; at 0.0195 µM, OCI-P5x cells, without rucaparib) 87.7% | viability ([11]; at 0.0781 µM, OCI-P5x cells, with rucaparib 20 µM, 100% = cells with rucaparib alone) 94.7% | viability ([11]; at 0.0781 µM, OCI-P5x cells, without rucaparib) 85.3% | viability ([11]; at 0.313 µM, OCI-C5x cells, without rucaparib) 96.4% | viability ([11]; at 0.313 µM, OCI-P5x cells, without rucaparib) 94.4% | viability ([11]; at 1.25 µM, OCI-P5x cells, without rucaparib) 95.6% | viability ([11]; at 5 µM, OCI-P5x cells, with rucaparib 20 µM, 100% = cells with rucaparib alone) 97.6% | viability ([11]; at 5 µM, OCI-P5x cells, without rucaparib) 93.9%
8360: cell count [8, 15]

O=C(NC1CCNCC1)c1[nH]ncc1NC(=O)c1c(Cl)cccc1Cl
1340: cell count [8, 14]
1260: cell count [8, 15]
active: AC50 [1] 6.61 µM | AC50 [2] 418 nM | AC50 [3] 935 nM | AC50 [4] 7.42 µM | AC50 [6] 1.86 µM | IC50 [7] 4.68 µM | viability [11, 20] 89.7% | viability [11, 21] 97.4% | viability [11, 24] 95.9%
-4.94: SSMD [9]
-1.14: z-score [10, 17]
0.925: fold change [8, 13]
inactive: outcome [5] | fold change [8, 12] 1.06 | plate-normalised HSF1 focus index [9] 0.823 | z-score [10, 16] 0.31 | viability [11, 18] 126% | viability [11, 19] 105% | viability [11, 22] 116% | viability [11, 23] 113% | viability [11, 25] 103% | viability [11, 26] 118% | viability [11, 27] 117% | viability [11, 28] 103% | viability [11, 29] 105% | viability [11, 30] 110% | viability [11, 31] 118%
7300: cell count [9]
